# Test results from the supplement of paper PMC6992640.
# Counter-ions that a name gives are not always drawn. ± gives the standard deviation of the averaged measurements.
# Assays:
# Experiment in all cases: cell viability (% of vehicle); higher = less cytotoxic
# Conditions in all cases: 10 µM; 72 h
# HCI01 = test system: HCI01 (cells of a triple-negative basal-like breast cancer xenograft)
# HCI03 = test system: HCI03 (cells of an ER-positive luminal breast cancer xenograft)
# HCI09 = test system: HCI09 (cells of a triple-negative luminal androgen receptor type breast cancer xenograft)
# HCI11 = test system: HCI11 (cells of an ER-positive luminal breast cancer xenograft)
# HCI13 = test system: HCI13 (cells of an ER-positive luminal breast cancer xenograft)
# HCI16 = test system: HCI16 (cells of a triple-negative basal-like breast cancer xenograft)
# UCD52 = test system: UCD52 (cells of a triple-negative basal-like breast cancer xenograft)
# WHIM2 = test system: WHIM2 (cells of a triple-negative basal-like breast cancer xenograft)
# WHIM30 = test system: WHIM30 (cells of a triple-negative basal-like breast cancer xenograft)
# 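Note: PDX cells carrying CMV promoter-driven luciferase, viability read as total photon flux per second by IVIS imaging following D-luciferin, vehicle control 0.1% DMSO.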
Structure (SMILES),cell viability (HCI01),cell viability (HCI03),cell viability (HCI09),cell viability (HCI11),cell viability (HCI13),cell viability (HCI16),cell viability (UCD52),cell viability (WHIM2),cell viability (WHIM30)
COc1c(C)c2c(c(O)c1CC=C(C)CCC(=O)OCCN1CCOCC1)C(=O)OC2 [Mycophenolate Mofetil],141 ± 31,106,86.9 ± 23,103,81.8 ± 11,86.2,91.4 ± 22,112 ± 7.2,130 ± 30
N.N.[Cl][Pt+2][Cl] [Cisplatin],114 ± 0.99,124,64 ± 66,119,66.6 ± 27,117,99.9 ± 11,117 ± 18,133 ± 14
COc1ccccc1OCC(O)CN1CCN(CC(=O)Nc2c(C)cccc2C)CC1.Cl.Cl (configuration not stated) [Ranolazine 2HCl],95.6 ± 9.7,124,102 ± 7.6,109,105 ± 6,138,85.7 ± 14,114 ± 1.7,158 ± 20
C[N+](C)(C)CC(O)CC(=O)[O-] [L-Carnitine inner salt],123 ± 44,119,99.8 ± 10,95.7,111.7 ± 1.1,114,103 ± 3.8,96.9 ± 13,103 ± 10
CC12C=CC(=O)NC1CCC1C2CCC2(C)C(C(=O)Nc3cc(C(F)(F)F)ccc3C(F)(F)F)CCC12 (configuration not stated) [Dutasteride],129 ± 13,107,114 ± 15,92.4,123 ± 1.7,111,100 ± 4.5,90.3 ± 22,142 ± 12
CC1C(=O)OC2CC34C5CC(C(C)(C)C)C36C(OC(=O)C6O)OC4(C(=O)O5)C21O (configuration not stated) [Ginkgolide A],98.9 ± 14,112,97.3 ± 6.1,96.5,114 ± 6,116,91.6 ± 10,101 ± 12,91.5 ± 9.4
CSc1nc2cc(Oc3cccc(Cl)c3Cl)c(Cl)cc2[nH]1 [Triclabendazole],99.7 ± 4.9,108,83 ± 23,97.1,47.9 ± 7.4,127,89.2 ± 6.4,124 ± 34,134 ± 14
O=C(O)C1=CC(=NNc2ccc([O-])c(C(=O)[O-])c2)C=CC1=O.[Na+].[Na+] [Olsalazine Sodium],123 ± 2.4,108,127 ± 47,102,120 ± 30,88.2,91.8 ± 7.2,86.8 ± 7.9,112 ± 7.4
